# Results as given in the supplement of paper PMC9135407.
# Several values for one entry are separate records, joined by “and”; a condition that tells them apart may be missing. Identical values can stand only once. Counter-ions that a name gives are not always drawn. Among all 5,800 compounds or so, about 620 (11%) showed activity. Only a selection was taken, and actives are over-represented in it overall. Unmarked numbers belong to inactive results.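 Rule for the calls: active = score above a cut-off or among the top three wells of a plate; in these data no inactive exceeds 0.85.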
# System: primary human hepatic stellate cells (donor 1)
# Assay: scaled lipid accumulation score (0 = DMSO-like, 1 = nortriptyline-like); higher = stronger HSC inactivation (lipid re-accumulation), active = hit call of the paper
# Conditions: 48 h
# [1] = library stock concentration: 1 mM
# [2] = library stock concentration: 3.33 mM
# [3] = library stock concentration: 10 mM
# [4] = library stock concentration: 5.2 mM
# [5] = library stock concentration: 6.4 mM
structure (smiles),measurement,setting,value
CCCCC[C@H](O)/C=C/[C@H]1CCC(=O)[C@@H]1C/C=C\CCCC(=O)O [11-deoxy Prostaglandin E2],scaled lipid accumulation score,[1],0.072
CC[C@H](CO)Nc1nc(NCc2ccccc2O)c2ncn(C(C)C)c2n1 [Olomoucine II],scaled lipid accumulation score,[2],0.299
NC1=N[C@@]2(c3cc(NC(=O)c4ccc(F)cn4)ccc3F)COC[C@H]2CS1,scaled lipid accumulation score,[2],0.012
same,scaled lipid accumulation score,[3],0.209
C[C@]12CCC(=O)C=C1CC[C@@H]1[C@@H]2[C@@H](O)C[C@@]2(C)[C@H]1CC[C@]2(O)C(=O)COP(=O)(O)O [Hydrocortisone phosphate triethylamine],scaled lipid accumulation score,library stock concentration: 3.1 mM,≤ -0.001
CCOc1nc2cccc(C(=O)O)c2n1Cc1ccc(-c2ccccc2-c2noc(=O)[nH]2)cc1 [Azilsartan],scaled lipid accumulation score,[2],≤ 0
same,scaled lipid accumulation score,[3],≤ 0
CCCCC[C@H](O)/C=C/[C@H]1C(=O)C[C@H](O)[C@@H]1C/C=C/CCCC(=O)O [5-trans Prostaglandin D2],scaled lipid accumulation score,[1],≤ 0
COC(=O)C1=C(C)NC(C)=C(C(=O)OCCCN2CCC(c3ccccc3)(c3ccccc3)CC2)[C@@H]1c1cccc([N+](=O)[O-])c1 [(R)-(-)-Niguldipine hydrochloride],scaled lipid accumulation score,[3],≤ -0.006
C=C1C(=O)O[C@H]2[C@H]1CC/C(C)=C/CC[C@@]1(C)O[C@@H]21 [(-)-Parthenolide],scaled lipid accumulation score,[2],0.099
same,scaled lipid accumulation score,[3],0.534
C=C1C(=O)O[C@H]2[C@H]1CC/C(C)=C/CC[C@@]1(C)O[C@@H]21 [Parthenolide],scaled lipid accumulation score,,0.539
same,scaled lipid accumulation score,[3],0.317 and 0.269
same,scaled lipid accumulation score,library stock concentration: 20.1 mM,0.417
C=C1C(=O)O[C@@H]2/C=C(\C)CC/C=C(\C)CC[C@@H]12 [Costunolide],scaled lipid accumulation score,[2],≤ 0
same,scaled lipid accumulation score,[3],0.163 and ≤ -0.001
C=C1C(=O)OC2CC1C(OC(C)=O)C/C(C)=C/CC/C(C)=C/CC[C@]2(C)O (some centres undefined) [Crassin acetate],scaled lipid accumulation score,[3],1.04 (active)
CCCCCCCC/C=C\CCCCCCCCOC[C@H](COP(=O)([O-])OCC[N+](C)(C)C)OC(C)=O,scaled lipid accumulation score,[1],≤ -0.018
CC(=O)NCC(=O)N[C@H](CCC(=O)O)C(=O)O [N-Acetylglycyl-D-glutamic acid],scaled lipid accumulation score,[3],≤ 0
CN(CCCN1c2ccccc2CCc2ccccc21)CC(=O)c1ccc(Cl)cc1,scaled lipid accumulation score,[3],0.191
CN(C)CCCN1c2ccccc2CCc2ccc(Cl)cc21 [Clomipramine hydrochloride],scaled lipid accumulation score,library stock concentration: 5.7 mM,0.836
CN(C)CCCN1c2ccccc2CCc2ccc(Cl)cc21 [Clomipramine HCl],scaled lipid accumulation score,[2],0.402
CN(C)CCCN1c2ccccc2CCc2ccccc21.Cl [Imipramine hydrochloride],scaled lipid accumulation score,[3],1.1 (active)
CN(C)CCCN1c2ccccc2CCc2ccc(Cl)cc21.Cl [Clomipramine hydrochloride] [listing 1 of 3 here],scaled lipid accumulation score,[3],1.01 (active)
CN(C)CCCN1c2ccccc2CCc2ccccc21,scaled lipid accumulation score,[3],0.493
CN(CCCN1c2ccccc2CCc2ccccc21)CC(=O)c1ccc(Cl)cc1 [Lofepramine],scaled lipid accumulation score,[3],0.323
CN(C)CCCN1c2ccccc2CCc2ccc(Cl)cc21.Cl [Clomipramine hydrochloride] [listing 2 of 3 here],scaled lipid accumulation score,,0.968 (active)
CN(C)CCCN1c2ccccc2CCc2ccc(Cl)cc21,scaled lipid accumulation score,[3],0.755
CN(C)CCCN1c2ccccc2CCc2ccccc21 [Imipramine hydrochloride],scaled lipid accumulation score,,0.652
same,scaled lipid accumulation score,library stock concentration: 6.3 mM,0.714
same,scaled lipid accumulation score,[3],0.59
CN(C)CCCN1c2ccccc2CCc2ccccc21 [Imipramine HCl],scaled lipid accumulation score,library stock concentration: 7.1 mM,0.618
CN(C)CCN1C(=O)c2ccccc2N(C)c2ccccc21 [Dibenzepine HCl],scaled lipid accumulation score,library stock concentration: 6.8 mM,≤ 0
CN(C)CCCN1c2ccccc2CCc2ccc(Cl)cc21.Cl [Clomipramine hydrochloride] [listing 3 of 3 here],scaled lipid accumulation score,[3],1.31 (active)
C[C@@H]1CC[C@@]2(OC1)O[C@H]1C[C@H]3[C@@H]4CC=C5C[C@@H](O)CC[C@]5(C)[C@H]4CC[C@]3(C)[C@H]1[C@@H]2C [Diosgenin],scaled lipid accumulation score,[3],≤ -0.027
CCCCCCCCCCCCCCCC(=O)OC[C@@H](O)COP(=O)(O)O [1-Palmitoyl Lysophosphatidic Acid (sodium salt)],scaled lipid accumulation score,[1],0.001
CCCCCCCCCCCCCCCCOC[C@H](CO)SC(C)=O [2-thio-Acetyl MAGE],scaled lipid accumulation score,[1],≤ 0
"CCCCCC/C=C/C=C\CCCCCCCC(=O)O [9(Z),11(E)-Conjugated Linoleic Acid]",scaled lipid accumulation score,[1],0.029
CCCCCNC(=N)N/N=C/c1c[nH]c2ccc(OC)cc12,scaled lipid accumulation score,[3],0.13
CCCCCNC(=N)N/N=C/c1c[nH]c2ccc(OC)cc12 [Tegaserod maleate],scaled lipid accumulation score,[3],≤ -0.027
CCCCCNC(=N)N/N=C/c1c[nH]c2ccc(OC)cc12 [Tegaserod],scaled lipid accumulation score,[3],≤ -0.027
Cc1cc(-c2ccc(/N=N/c3ccc4c(S(=O)(=O)O)cc(S(=O)(=O)O)c(N)c4c3O)c(C)c2)ccc1/N=N/c1ccc2c(S(=O)(=O)O)cc(S(=O)(=O)O)c(N)c2c1O,scaled lipid accumulation score,[3],0.033
CCCCC[C@H](O)/C=C/[C@@H]1[C@H](C/C=C\CCCC(=O)O)[C@H](O)C[C@H]1O [8-iso Prostaglandin F2.beta.],scaled lipid accumulation score,[1],0.004
CN(C)CCCN1c2ccccc2CCc2ccc(Cl)cc21.Cl [Clomipramine HCl],scaled lipid accumulation score,[3],0.83 (active)
CC[N+]1(C)C2CCC1CC(OC(=O)C1CCC(C(=O)OC3CC4CCC(C3)[N+]4(C)CC)(c3ccccc3)c3ccccc31)C2 (stereo not drawn) [beta- Belladonnine dichloroethylate],scaled lipid accumulation score,,≤ 0
Cc1c(C(N)=O)cc([N+](=O)[O-])cc1[N+](=O)[O-] [Dinitolmide],scaled lipid accumulation score,[2],≤ 0
same,scaled lipid accumulation score,[3],≤ -0.001 and ≤ -0.027
NC1CONC1=O (racemic) [DL-Cycloserine],scaled lipid accumulation score,[3],≤ 0
COc1cc2nc(N(C)CCCNC(=O)C3CCCO3)nc(N)c2cc1OC (centres undefined) [Alfluzosin],scaled lipid accumulation score,library stock concentration: 5.1 mM,≤ 0
COc1cc2nc(N3CCN(C(=O)C4COc5ccccc5O4)CC3)nc(N)c2cc1OC (centres undefined) [Doxazosin Mesylate],scaled lipid accumulation score,[2],≤ 0
same,scaled lipid accumulation score,[3],0.473
COc1cc2nc(N3CCN(C(=O)c4ccco4)CC3)nc(N)c2cc1OC [Prazocin],scaled lipid accumulation score,library stock concentration: 13 mM,1.03 (active)
COc1cc2nc(N3CCN(C(=O)C4COc5ccccc5O4)CC3)nc(N)c2cc1OC (centres undefined) [Doxazosin mesylate],scaled lipid accumulation score,,≤ 0
same,scaled lipid accumulation score,library stock concentration: 4.4 mM,0.151
same,scaled lipid accumulation score,[3],0.85
COc1cc2nc(N3CCN(C(=O)c4ccco4)CC3)nc(N)c2cc1OC [Prazosin],scaled lipid accumulation score,[3],1 (active)
COc1cc2nc(N3CCN(C(=O)c4ccco4)CC3)nc(N)c2cc1OC.Cl [Prazosin hydrochloride],scaled lipid accumulation score,[3],1.35 (active)
COc1cc2nc(N(C)CCCNC(=O)C3CCCO3)nc(N)c2cc1OC (centres undefined) [Alfuzosin hydrochloride],scaled lipid accumulation score,,≤ 0
same,scaled lipid accumulation score,[3],0.274
COc1cc2nc(N(C)CCCNC(=O)C3CCCO3)nc(N)c2cc1OC (centres undefined),scaled lipid accumulation score,[3],≤ 0
COc1cc2nc(N3CCN(C(=O)C4COc5ccccc5O4)CC3)nc(N)c2cc1OC (centres undefined) [Doxazosin],scaled lipid accumulation score,[3],0.539
COc1cc2nc(N(C)CCCNC(=O)C3CCCO3)nc(N)c2cc1OC (centres undefined) [Alfuzosin HCl],scaled lipid accumulation score,[2],≤ 0
same,scaled lipid accumulation score,[3],≤ 0
COc1cc2nc(N(C)CCCNC(=O)C3CCCO3)nc(N)c2cc1OC (centres undefined) [Alfluzocin],scaled lipid accumulation score,[3],0.025
COc1cc2nc(N3CCN(C(=O)c4ccco4)CC3)nc(N)c2cc1OC [Prazosin hydrochloride],scaled lipid accumulation score,,0.676
same,scaled lipid accumulation score,library stock concentration: 4.8 mM,0.682
same,scaled lipid accumulation score,[3],0.361 and 0.672
COc1cc2nc(N3CCN(C(=O)C4CCCO4)CC3)nc(N)c2cc1OC (centres undefined) [Terazosin hydrochloride],scaled lipid accumulation score,,≤ 0
same,scaled lipid accumulation score,[3],≤ -0.006
COc1cc2nc(N3CCN(C(=O)C4CCCO4)CC3)nc(N)c2cc1OC (centres undefined) [Terazosin HCl],scaled lipid accumulation score,[2],≤ 0
same,scaled lipid accumulation score,[4],0.009
same,scaled lipid accumulation score,[3],≤ 0
COc1cc2nc(N3CCN(C(=O)C4CCCO4)CC3)nc(N)c2cc1OC (centres undefined) [Terazosin],scaled lipid accumulation score,library stock concentration: 9.6 mM,≤ 0
same,scaled lipid accumulation score,[3],0.162
COc1cc2nc(N3CCN(C(=O)c4ccco4)CC3)nc(N)c2cc1OC [Prazosin HCl],scaled lipid accumulation score,[4],0.728
O=C(O)CCC/C=C\C[C@H]1C(=O)C=C[C@@H]1/C=C/[C@@H](O)COc1ccccc1 [16-phenoxy tetranor Prostaglandin A2],scaled lipid accumulation score,[1],≤ 0
CCCCCCCCCCCCCCCC(=O)OC[C@H](COP(=O)([O-])OCC[N+](C)(C)C)OC(=O)CCCCCCCC(=O)O,scaled lipid accumulation score,[1],≤ 0
CC(C)(C)[C@]1(O)CCN2C[C@H]3c4ccccc4CCc4cccc(c43)[C@@H]2C1,scaled lipid accumulation score,[3],0.691
CC(C)(C)[C@]1(O)CCN2C[C@H]3c4ccccc4CCc4cccc(c43)[C@@H]2C1 [(+)-Butaclamol hydrochloride],scaled lipid accumulation score,[3],0.672
CCCCC[C@H](O)/C=C/C=C\CCCCCCCC(=O)O,scaled lipid accumulation score,library stock concentration: 100 uM,≤ -0.021
CCCCCC(=O)/C=C/[C@@H]1[C@@H](C/C=C\CCCC(=O)O)[C@@H](O)C[C@H]1O [15-keto Prostaglandin F2.alpha.],scaled lipid accumulation score,[1],≤ 0
CC(=O)NNC(=O)N1Cc2ccccc2Oc2ccc(Cl)cc21,scaled lipid accumulation score,[3],≤ 0 and ≤ -0.006
Clc1ccc2c(c1)C(N1CCNCC1)=Nc1ccccc1O2 [Amoxapine] [listing 1 of 4 here],scaled lipid accumulation score,[3],1.05 (active)
Clc1ccc2c(c1)C(N1CCNCC1)=Nc1ccccc1O2 [Amoxapine] [listing 2 of 4 here],scaled lipid accumulation score,,0.863 (active)
Clc1ccc2c(c1)C(N1CCNCC1)=Nc1ccccc1O2 [Amoxapine] [listing 3 of 4 here],scaled lipid accumulation score,[5],0.886 (active)
CCN(CC)CCCCN1c2ccccc2Oc2ccc(Cl)cc21 [Akt Inhibitor X],scaled lipid accumulation score,[2],0.225
Clc1ccc2c(c1)C(N1CCNCC1)=Nc1ccccc1O2,scaled lipid accumulation score,[3],0.843
Clc1ccc2c(c1)C(N1CCNCC1)=Nc1ccccc1O2 [Amoxapine] [listing 4 of 4 here],scaled lipid accumulation score,[5],0.598
CCN(CC)CCCCN1c2ccccc2Oc2ccc(Cl)cc21 [10-DEBC hydrochloride],scaled lipid accumulation score,[3],0.5
